From PubChem BioAssay
An excerpt weighted towards active compounds, which were near 12% of everything screened.
PI5P4Ka inh – inhibitors of human PI5P4K alpha | AID 652105 | PI5P4Kalpha enzyme, ADP-Glo luminescence, 60 min; active compounds read low | 1.2% of 330,000 active | max response, %; active = max response of -50% or lower; inconclusive = between -30% and -50%; inactive = -30% or higher; note: value at the top dose of about 77 µM; % is set by controls: 0 for no effect and ±100 for the full control effect
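Quantitative HTS of the MLSMR library against PI5P4Kalpha with substrate. ATP added last at 5 microM final; room temperature, 60 minutes. Remaining ATP depleted, ADP converted and read as luminescence.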
JMJD2A Tudor – blocks the human JMJD2A Tudor domain. AlphaScreen JMJD2A-Tudor / H3K4me3 peptide binding. Potency, µM (highest dose often 114 µM), inactives show at the highest dose activity change, negative = inhibition, most hits filed as inhibitors. 4.4% of 390,000 active. AID 504339; note: potency is the fitted concentration of half-maximal effect; % is set by controls: 0 for no effect and ±100 for the full control effect; nearly all actives have a fitted effect of over 50% in size
Target sequence (O75164 whole entry, looked up, the tested form may be a part): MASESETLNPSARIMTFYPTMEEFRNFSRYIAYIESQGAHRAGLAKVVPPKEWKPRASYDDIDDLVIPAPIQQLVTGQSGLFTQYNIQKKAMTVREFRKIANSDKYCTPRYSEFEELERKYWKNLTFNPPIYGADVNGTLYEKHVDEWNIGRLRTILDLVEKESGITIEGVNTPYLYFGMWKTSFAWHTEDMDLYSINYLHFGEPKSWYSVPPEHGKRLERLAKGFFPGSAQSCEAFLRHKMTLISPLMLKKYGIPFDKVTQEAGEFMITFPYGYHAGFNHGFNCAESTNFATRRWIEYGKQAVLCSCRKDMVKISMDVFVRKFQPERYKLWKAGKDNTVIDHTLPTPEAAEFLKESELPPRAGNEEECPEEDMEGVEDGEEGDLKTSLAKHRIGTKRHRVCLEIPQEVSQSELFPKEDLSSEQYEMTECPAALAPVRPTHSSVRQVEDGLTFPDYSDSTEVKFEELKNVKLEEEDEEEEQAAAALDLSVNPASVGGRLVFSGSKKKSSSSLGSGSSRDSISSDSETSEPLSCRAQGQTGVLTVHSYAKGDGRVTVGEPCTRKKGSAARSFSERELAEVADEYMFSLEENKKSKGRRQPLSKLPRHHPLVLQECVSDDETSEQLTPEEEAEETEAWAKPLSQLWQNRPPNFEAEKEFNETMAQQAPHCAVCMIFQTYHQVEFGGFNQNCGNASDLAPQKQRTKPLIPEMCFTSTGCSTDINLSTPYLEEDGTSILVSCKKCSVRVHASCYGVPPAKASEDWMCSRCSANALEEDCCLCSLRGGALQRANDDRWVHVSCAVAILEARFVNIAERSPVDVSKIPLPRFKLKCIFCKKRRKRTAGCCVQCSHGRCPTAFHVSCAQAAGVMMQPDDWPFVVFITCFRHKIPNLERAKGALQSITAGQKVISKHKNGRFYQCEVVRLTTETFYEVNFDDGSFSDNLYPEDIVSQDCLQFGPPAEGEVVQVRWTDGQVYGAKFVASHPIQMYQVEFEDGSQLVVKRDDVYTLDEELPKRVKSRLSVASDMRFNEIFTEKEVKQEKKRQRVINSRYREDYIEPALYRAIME
G9a inh – inhibitors of human histone lysine methyltransferase G9a | Q96KQ7 | G9a H3K9 monomethylation, AlphaScreen, 2 h | Potency, µM (doses to about 102 µM), for the others: at the top dose activity, negative = inhibition, usual class: inhibitors | 8.8% of 350,000 active; note: potency is the fitted concentration of half-maximal effect; % is set by controls: 0 for no effect and ±100 for the full control effect; nearly all actives have a fitted effect of over 75% in size
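Step 1: enzyme (final 20 nM) with compound, 15 min RT. Step 2: substrate peptide 500 nM and SAM 20 uM, 2 h RT. Step 3: anti-H3K9me1 antibody and AlphaScreen beads, 10 min, then plate read.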
PLK1 PBD block – blocks phosphopeptide binding to human PLK1 polo-box domain | Plk1 PBD binding of FITC phosphopeptide, fluorescence polarization | 2.8% of 360,000 active | Potency, µM, inactives show max response, negative = inhibition, most hits filed as inhibitors | P53350; note: potency is the fitted concentration of half-maximal effect; series mostly up to about 57 µM; % is set by controls: 0 for no effect and ±100 for the full control effect; nearly all actives have a fitted effect of over 65% in size
HP1b binding inh – HP1-beta chromodomain-methylated histone interaction inhibition | Potency, µM (doses to about 114 µM), for inactives: top-dose activity change, negative = inhibition, most hits filed as inhibitors | 0.56% of 390,000 active | P83916 | AlphaScreen HP1-beta / biotin-H3K9me3 peptide binding; note: potency is the fitted concentration of half-maximal effect; nearly all actives have a fitted effect of over 70% in size
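HP1-beta protein (50 nM final) preincubated 30 min at room temperature with biotinylated H3(1-18)K9me3 peptide (50 nM) in PBS pH 7.4, 0.01% Tween-20, then compound added for 30 min. AlphaScreen streptavidin donor/nickel chelate acceptor beads (10 ug/mL final), 30 min dark, luminescence read.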
BAZ2B inh – inhibitors of human BAZ2B bromodomain | Q9UIF8 | AlphaScreen BAZ2B-H3K14Ac peptide displacement | AID 504333 | 4.4% of 360,000 active | Potency, µM (highest dose often 114 µM), inactives show at the highest dose activity change, negative = inhibition, actives largely listed as inhibitors; note: potency is the fitted concentration of half-maximal effect; % is set by controls: 0 for no effect and ±100 for the full control effect; nearly all actives have a fitted effect of over 60% in size
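AlphaScreen displacement of biotin-H3(5-23)K14Ac peptide (50 nM final) from BAZ2B (50 nM final) in PBS pH 7.4, 0.01% Tween-20; complex preformed 30 min RT, then compounds (top 110 uM) 30 min RT, beads 20 min dark.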
Starred values were filed as active, the others as inactive; u = inconclusive; x = no result given; [ ] = another dose, or the depositor's remark. Unless noted, calls come from the whole dose curve; as a rule, active = well fitted curve in the direction sought with a large enough effect; inconclusive = small, poorly fitted or top-dose-only effect, or another doubt; inactive = no such curve, though single readings can be large; an effect the other way counts as inactive or inconclusive.

SMILES	PI5P4Ka inh	JMJD2A Tudor	G9a inh	PLK1 PBD block	HP1b binding inh	BAZ2B inh
CCCCCCCCN=C1NC(=O)CS1	x	-10%	22µM*	u	-6%	6%
N#Cc1ccc(C(=O)NC2=NCCS2)cc1	0	-6%	40µM*	-5%	23%	u
O=C1C=C(Nc2ccccc2)c2ccccc2C1=O	0	-31%	40µM*	-16%	u	u
CCC1CCC2(CC1)NC(=O)N(CC(=O)Nc1cccc(S(=O)(=O)N(C)c3ccccc3)c1)C2=O (centres undefined)	3	-27%	5.6µM*	2%	46%	-6%
Cc1ccc(S(=O)(=O)c2nc(-c3ccccc3F)oc2NCc2ccccc2)cc1	x	-17%	u	x	5%	u
COc1ccc(-c2coc3c(C)c4oc(=O)c(CCC(=O)O)c(C)c4cc23)cc1	u	-27%	u	u	u	u
Cc1ccccc1-n1c(=O)cc(N2CCN(Cc3ccccc3)CC2)[nH]c1=O	0	-13%	56µM*	-7%	8%	14%
COc1ccc(N2CCN(C(=O)C(Cc3ccccc3)n3cccc3)CC2)cc1 (centres undefined)	0	56µM*	40µM*	-3%	u	28µM*
Nn1c(Cc2ccccc2F)nnc1SCn1nnc2ccccc2c1=O	0	-13%	25µM*	u	59%	10%
Cc1ccc(-n2c(Cl)c(Cl)nc(Cl)c2=O)cc1	-12	-31%	u	2.7µM*	-37%	u
O=C(Nc1nccs1)C1CC=CC2CCN(Cc3ccc(Cl)c(Cl)c3)C(=O)C21 (centres undefined)	x	-13%	x	x	31%	x
C=CCn1c(SCC(=O)N(CC)C2CCS(=O)(=O)C2)nc2ccccc2c1=O (centres undefined)	0	1%	10%[12.7 µM]	3%	48%	-1%
Cc1csc2nc(-c3cccc(NC(=O)c4ccc(S(N)(=O)=O)cc4)c3)cn12	x	-22%	9%[59 µM]	x	15%[57 µM]	3%
COc1cc(NS(=O)(=O)c2ccc(C)cc2C)cc(OC)c1OC	-1	-6%	79µM*	-1%	29%	u
Cn1c(SCC(=O)O)nnc1-c1ccc(NC(=O)c2ccc(Cl)c(Cl)c2)cc1	-9	-8%	50µM*	-18%	24%	-1%
CN1C(=O)C2(c3ccccc31)N(c1ccccc1)C(=O)CS2(=O)=O (centres undefined)	x	-11%	-9%[59 µM]	x	30%	8%[57.1 µM]
CC1CCc2c(sc3nc(C(C)(C)C)nc(N4CCN(C(=O)CCl)CC4)c23)C1 (centres undefined)	19	-24%	-9%	-9%	23%	u
CCCCNC(=O)c1nn(C)c2c1CSc1ccccc1-2	x	u	16µM*	x	-9%	u
COc1ccc(CC2(CO)CCN(Cc3cccnc3)CC2)cc1	0	11%[57.1 µM]	35µM*	-3%	46%	-16%
Cc1ccc(C(C)C)c(OCCCCN2CCNCC2)c1	4	7.1µM*	4µM*	-4%	u	28µM*
CCCc1ccc(O)c(N=Cc2cc(Br)cc(OCC)c2O)c1	-28	u	5.6µM*	32%	22%	u
O=C(O)c1cccc(-n2cccc2/C=C\[N+](=O)[O-])c1	-23	22µM*	x	27µM*	u	u
Clc1ccccc1C1CC(c2ccccc2)=Nc2ccccc2N1 (centres undefined)	0	-4%	x	5%	19%	u
COc1ccc([N+](=O)[O-])cc1NC(=O)C1CCCN1S(=O)(=O)c1cccs1 (centres undefined)	-3	-29%	-25%	-3%	-22%	6%
CCN(C/C=C/c1ccccc1OC)Cc1ccccc1	0	20µM*	x	-22%	u	u
SMILES	PI5P4Ka inh	JMJD2A Tudor	G9a inh	PLK1 PBD block	HP1b binding inh	BAZ2B inh
CCCCCSc1nc2c(c(=O)[nH]c(=O)n2C)n1C(C)C	1	-8%	40µM*	u	9%	8%
COc1ccc(Cn2c(SCc3ccc(C(=O)NC4CCCC4)cc3)nc3cccnc32)cc1	x	-10%	5%[59 µM]	x	23%	3%
Cc1n[nH]c(=S)n1/N=C/c1c(O)ccc2ccccc12	-7	u	x	-21%	43%	-13%
COC(=O)c1c(-c2ccc(S(C)(=O)=O)cc2)sc2ccc(OC)cc12	-2	45µM*	x	21µM*	11%	x
COc1ccc(-c2nnc(SCC(=O)Oc3cc(C)ccc3C)o2)cc1	x	-19%	-6%[59 µM]	x	27%	-1%
CC1(C(=O)NS(=O)(=O)Cc2ccccc2C(F)(F)F)CCN1C(=O)C/C=C/c1ccccc1 (centres undefined)	6	x	x	-11%	x	x
CSc1ccc(CNC(=O)c2ccc3c(c2)N(C)C(=O)C2CCCCN32)cc1 (centres undefined)	x	-24%	-26%[59 µM]	x	8%[57 µM]	-21%
Cc1c(C(=O)NCc2ccccc2C(F)(F)F)sc(=O)n1Cc1ccc2c(c1)OCO2	11	x	x	4%	x	x
CCOC(=O)C1CCN(C(c2ccccn2)c2c(C)[nH]c3ccccc23)CC1 (centres undefined)	6	u	1.4µM*	12µM*	u	-12%
O=C(/C=C/c1ccc(Cl)cc1)Nc1ccc(N2CCOCC2)cc1	-11	u	-3%[59 µM]	24µM*	-18%	-11%
CCCCC[C@H]1CN(Cc2ccccc2)C(=O)[C@@H]1CC(=O)NCc1ccccc1	0	0%	x	-8%	35%	13%
CCCNC(=O)Cn1nc(-c2ccc(OC)cc2)c2cnc3ccc(F)cc3c21	x	-27%	-4%[59 µM]	x	10%	-36%
CCOc1ccccc1N1CCN(C(=O)c2cc(C)oc2C)CC1	x	-36%	-7%[12.7 µM]	2%	-12%	-9%
O=C(O)c1cccnc1-c1ncccc1C(=O)O	1	u	56µM*	3%	-1%	-39%
C#CCOCCOCCOCCNc1nc(N2CCN(C(=O)[C@H]([C@@H](C)CC)n3cc([C@@H](N)CC(C)C)nn3)CC2)nc(N2CCN(C(=O)[C@H](CCCCN)n3cc([C@@H](N)CC(C)C)nn3)CC2)n1	29	56µM*	-115%[59 µM]	-5%	6%	u
NNC(=O)CSCc1ccc(Cl)cc1Cl	9	-5%	4%[59 µM]	-17%	37%	-7%
CCOC(=O)c1cccc(NC(=O)CC2C(=O)N(c3ccc(Cl)cc3)C(=O)N2C2CCCC2)c1 (centres undefined)	x	-20%	-46%[59 µM]	x	41%	-23%
CN(CCCNC(=O)CCC(=O)N1CCOc2ccc(Cl)cc21)Cc1ccccc1	-3	-4%	20%	-2%	27%	-4%
COC(=O)C1=C(C(=O)OC)C(c2ccc(OC)c(OC)c2)c2sc(=O)[nH]c2S1 (centres undefined)	-2	40µM*	28µM*	-9%	-9%	-34%
O=[N+]([O-])c1ccc(N2CCN(CCOCCO)CC2)c([N+](=O)[O-])c1	0	7.9µM*	x	-2%	u	32µM*
O=C(COC(=O)COc1ccc2ccccc2c1)NC1CCCc2ccccc21 (centres undefined)	2	-6%	22%[59 µM]	-4%	40%	4%
